Measured values taken from PubChem BioAssay (Tox21).
Several values for one entry are separate records, joined by “and”; a condition that tells them apart may be missing. Equal values may be shown once. Inconclusive results are not listed. Where a call stands in place of a potency, no number is given. Activity calls are given as the source filed them. Calls come from the whole dose curve; as a rule, active = well fitted activation curve with a large enough effect in the repeat runs; inconclusive = weak or mixed curves; inactive = no such curve, though single readings can be large or run the other way.

Target: Aryl hydrocarbon receptor (Homo sapiens) (UniProt P35869)
Sequence (P35869 whole entry, looked up): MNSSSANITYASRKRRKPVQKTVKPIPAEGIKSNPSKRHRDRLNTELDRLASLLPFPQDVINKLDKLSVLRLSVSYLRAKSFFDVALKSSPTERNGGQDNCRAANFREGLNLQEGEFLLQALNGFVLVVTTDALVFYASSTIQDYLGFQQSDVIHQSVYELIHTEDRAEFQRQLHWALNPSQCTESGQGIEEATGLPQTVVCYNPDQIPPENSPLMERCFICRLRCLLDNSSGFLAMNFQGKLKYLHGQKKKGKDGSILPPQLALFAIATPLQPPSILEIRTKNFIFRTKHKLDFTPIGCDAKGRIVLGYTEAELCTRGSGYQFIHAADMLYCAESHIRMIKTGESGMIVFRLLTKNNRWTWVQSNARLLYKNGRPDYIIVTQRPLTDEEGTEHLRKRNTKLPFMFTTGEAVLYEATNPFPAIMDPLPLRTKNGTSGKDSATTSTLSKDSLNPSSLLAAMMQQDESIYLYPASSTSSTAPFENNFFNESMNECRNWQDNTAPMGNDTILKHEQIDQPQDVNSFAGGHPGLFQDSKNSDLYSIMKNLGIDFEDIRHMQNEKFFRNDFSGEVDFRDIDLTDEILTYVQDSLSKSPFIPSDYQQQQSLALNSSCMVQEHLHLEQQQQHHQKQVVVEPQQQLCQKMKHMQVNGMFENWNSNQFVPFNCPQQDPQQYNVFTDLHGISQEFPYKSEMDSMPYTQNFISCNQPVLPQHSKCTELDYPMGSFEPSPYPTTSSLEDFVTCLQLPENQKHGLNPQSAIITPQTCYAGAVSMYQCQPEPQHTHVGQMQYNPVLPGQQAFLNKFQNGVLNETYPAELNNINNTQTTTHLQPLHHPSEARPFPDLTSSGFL
Experiment: qHTS assay to identify small molecule that activate the aryl hydrocarbon receptor (AhR) signaling pathway (AID 743085); note: nearly all actives have a fitted effect of over 15% in size;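 for activation: HG2L7.5c1 human HepG2 liver cells with stably integrated DRE-driven firefly reporter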
Conditions: HepG2 AhR-luc (HG2L7.5c1), luciferase, 24 h; series mostly up to 70.3 µM
Excerpt: U.S. Tox21 Program National Center for Advancing Translational Sciences [NCATS] NIH Chemical Genomics Center [NCGC] U.S. Environmental Protection Agency [EPA] National Institutes of Environmental Health Sciences [NIEHS] National Toxicology Program [NTP] U.S. Food and Drug Administration [FDA] Tox21 Assay overview: The Aryl hydrocarbon Receptor (AhR), a member of the family of basic helix-loop-helix transcription factors, is crucial to adaptive responses to environmental changes. AhR mediates cellular responses to environmental pollutants such as aromatic hydrocarbons through induction of phase I and II enzymes but also interacts with other nuclear receptor signaling pathways. A cell based HepG2-AhR-luc assay (HG2L7.5c1 cell line, developed by Dr. Michael S. Denison, University of California at Davis, was used to assess the activation of AhR. HepG2 (human hepatocellular carcinoma) cells were stably transfected with an Ah receptor-responsive firefly luciferase reporter gene plasmid containing 20 dioxin responsive elements and luciferase reporter gene. Increased luciferase activity can be used to identify the compounds that induce AhR activation.
Tox21 Assay Protocol Summary: 4000 cells in 5 uL/well were dispensed into white wall/solid bottom 1536-well plates using a Multidrop Combi (Thermo Fisher Scientific Inc., Waltham, MA) dispenser. After the assay plates were incubated at 37C for 5 h, 23 nL of compound or DMSO vehicle was transferred to the assay plates by a pintool station (Kalypsys, San Diego, CA). The plates were incubated at 37C for 24 hr. After 1 ul/well of CellTiter-Fluor reagent (Promega, Madison, WI) was added into the assay plates using a Flying Reagent Dispenser (FRD) (Aurora Discovery, CA), the assay plates were incubated at 37C for 30 min. The fluorescence intensity in the plates was measured using a ViewLux plate reader (PerkinElmer, Shelton, CT), followed by the addition of 4 uL of ONE-Glo Luciferase Assay reagent (Promega) using an FRD (Aurora Discovery). After the assay plates were incubated at room temperature for 30 min, luminescence intensity was measured using a ViewLux plate reader (Perkin Elmer).
Potency is the fitted concentration of half-maximal effect.

Compound | Potency
CCCCN(N=O)C(=N)N[N+](=O)[O-] | inactive
O=C1c2ccccc2C(=O)C1C(=O)C(c1ccccc1)c1ccccc1 | 29.8 µM (active)
COC(C)(C)CCC[C@H](C)C/C=C/C(C)=C/C(=O)OC(C)C | inactive
O=C(N[C@H](c1ccccc1)[C@@H]1CN2CCC1CC2)c1c(Cl)ccc(C(F)(F)F)c1Cl | inactive
O=S1OC[C@@H]2[C@H](CO1)[C@]1(Cl)C(Cl)=C(Cl)[C@@]2(Cl)C1(Cl)Cl (stereo not given in full) | inactive
CC(C)(C)c1cc([N+](=O)[O-])cc([N+](=O)[O-])c1O | inactive
Cc1c(F)c(F)c(COC(=O)C2C(/C=C(\Cl)C(F)(F)F)C2(C)C)c(F)c1F (stereo not given) | inactive
O=[Se]=O | inactive
CCN(C)N=O | inactive
Clc1cc(Cl)c(Cl)c(Cl)c1 | inactive
CCC(Cl)CCl (stereo not given) | inactive
CCOC(=O)C(Cl)C(C)=O (stereo not given) | inactive
C=CC(=O)OCC(C)O (stereo not given) | inactive
O=C(O)C1(c2ccc3c(c2)OC[C@H](Cc2ccc(-c4ccccc4)cc2)[C@H]3O)CCCC1 | inactive
Cl/C=C\Cl | inactive
Clc1cccc(SC2CCNCC2)n1 | inactive
NC(=O)C(Cl)(Cl)Cl | inactive
COc1nn(C(=O)NS(=O)(=O)c2ccccc2OC(F)(F)F)c(=O)n1C | inactive
CC/C(=N\OC/C=C/Cl)C1=C(O)CC(C2CCOCC2)CC1=O (stereo not given) | inactive
CC1CC(CC2CCC(N)C(C)C2)CCC1N (stereo not given) | inactive

Compound | Potency
O=C(O)C(F)(F)C(F)(F)C(F)(F)C(F)(F)C(F)(F)C(F)(F)C(F)(F)C(F)(F)C(F)(F)C(F)(F)F | inactive
CCOP(=S)(OCC)SCn1nnc2ccccc2c1=O | inactive
Brc1ccccc1 | inactive
Cn1sc(Cl)cc1=O | inactive
COc1cc(Cl)c(OC)cc1Cl | inactive
c1ccoc1 | inactive
COC1=CC(=O)O[C@@H](CCc2ccccc2)C1 | inactive
CCOc1nc(F)cc2nc(S(=O)(=O)Nc3c(Cl)cccc3Cl)nn12 | inactive
ClC=C(Cl)Cl | inactive
CCCCCCCCCCOC(=O)c1ccccc1C(=O)OCCCCCCCCCC | inactive
CCCCC(O)(Cn1cncn1)c1ccc(Cl)cc1Cl (stereo not given) | inactive
CCOP(=O)(OCC)O/C(=C/Cl)c1ccc(Cl)cc1Cl | inactive
CCCC(=O)Cl | inactive
CCOP(=S)(OCC)Oc1nc(Cl)c(Cl)cc1Cl | 27.4 µM (active) and 10.9 µM (active)
O=[N+]([O-])c1ccc(F)c([N+](=O)[O-])c1 | inactive
Clc1cc(C(Cl)(Cl)Cl)cnc1Cl | inactive
[CH3][Sn]([CH3])([Cl])[Cl] | inactive
O=C(CCl)c1ccc(Cl)cc1Cl | inactive
Clc1cccc2ccccc12 | inactive
COP(=S)(OC)Oc1cc(Cl)c(I)cc1Cl | 24.3 µM (active)
